Results reported in PubChem BioAssay AID743402 (Broad Institute, 2014).
Out of some 1,200 compounds screened, about 140 (12%) were called active.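 How the source made its calls: active means fitted curve falls past -35% activity change at a dose under twice the top valid dose, in every replicate test; inconclusive means replicate tests disagree on the call; inactive means the rest, including activity in the opposite direction.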 A selection follows.

Assay: CFTR-F508del correctors, dose response, FRT cells, YFP quenching, cherry-pick (AID 743402);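 further: compounds act as correctors raising surface CFTR-F508del before acute activation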
Conditions: FRT CFTR-F508del YFP iodide quenching, 24 h, channel opened with forskolin and a potentiator; series mostly up to 26 µM

Activity change, negative = more quenching (active), inactive:
NCC(=O)NNC(=O)OCC1c2ccccc2-c2ccccc21
COc1ccc(OC)c(-c2cc(-c3cccnc3)nc(N)c2C#N)c1
COc1cccc(N=Nc2ccc3cccnc3c2O)c1
O=C1NC(=Nc2ccc(O)cc2)S/C1=C/c1ccco1
COc1cc(/C=C2/SC(=Nc3ccc(O)cc3)NC2=O)cc(OC)c1O
CC(=O)c1ccc(Nc2cc(C)nc3c(C)cc(C)cc23)cc1
COc1ccc(Nc2nc(-c3sc(C)nc3C)cs2)cc1
COc1ccc(-c2ccc3c(c2)[C@H]2[C@H](CCN2S(=O)(=O)c2ccc(OC)cc2)[C@@H](CO)N3C)cc1
Cc1cccc(N2CCN(C(=O)c3c(-c4ccccc4)noc3C)CC2)c1C
C[C@@H]1CN([C@@H](C)CO)C(=O)c2cc(NS(=O)(=O)c3ccc(Cl)cc3)ccc2O[C@@H]1CN(C)Cc1ccc(C(F)(F)F)cc1
Nc1[nH]c(C(=O)c2ccccc2)c(-c2ccccc2C(F)(F)F)c1C(=O)NCCc1c[nH]c2ccccc12
Cc1cc(C)c2nc(Cl)c(CN(Cc3ccco3)C(=O)Nc3ccccc3C)cc2c1
COc1ccc(-c2ccnc(-c3ccc(O)cc3)n2)cc1
O=C(c1ccc(Br)cc1)c1cc([N+](=O)[O-])ccc1N1CCOCC1
COc1ccc([N+](=O)[O-])cc1Nc1c2ccccc2nc2ccccc12
COC(=O)/C=C/c1ccccc1S(=O)(=O)N(Cc1ccccc1)Cc1ccco1
NS(=O)(=O)c1ccc(S(=O)(=O)N(CCc2ccccc2)Cc2ccccn2)cc1
CCN1CCN(c2cc(C)c3cc(NC(=O)c4ccc(OC)c(OC)c4)ccc3n2)CC1
N=C1/C(=C/c2cccn2CCOc2ccccc2)C(=O)N=C2SC=C(c3ccccc3)N12
O=C1C=C(NCCc2cc(Br)c(O)c(Br)c2)C(=O)c2ncccc21
Nc1c(C(=O)c2ccco2)oc2ccccc12
Nc1ccn(C2OC(CO)C(O)C2O)c(=O)n1 (stereo unspecified)
O=C(CCCl)Nc1nc2c(s1)CCc1ccccc1-2
C[C@H]1CN([C@@H](C)CO)S(=O)(=O)c2ccc(C#CC3CCCCC3)cc2O[C@H]1CN(C)Cc1cccnc1
CCOC(=O)c1ccc(N2CCOCC2)c(NC(=O)c2c(-c3ccccc3)noc2C)c1
CCN(CC)c1ccc(/C=N/NC(=O)c2cnccn2)cc1
COc1ccc(NC(=O)c2cc(S(=O)(=O)N3CCOCC3)ccc2C)cc1S(=O)(=O)N1CCOCC1
OC[C@@H]1CN(Cc2ccc(-c3ccccc3)cc2)C[C@H](n2cnc3c(NC4CC4)ncnc32)O1
COc1ccccc1NC(=O)CSc1ccc(-c2ccccn2)nn1
COc1ccccc1N=C1SC(C(=O)Nc2cccc(Cl)c2Cl)C(N)=C1C(N)=O (stereo unspecified)
CC(C)C[C@H]1CN([C@@H](Cc2ccc(O)cc2)CN2CCC[C@H]2CN2C(=O)C(=O)NC[C@@H]2Cc2ccccc2)C(=O)C(=O)N1CC1CCCCC1
CCC(=O)N1CC2(CCN(Cc3ccc(Cl)cc3)CC2)c2c(n(C)c3cc(OC)ccc23)[C@H]1CO
COC(=O)C1=CN(c2ccc(OC)cc2OC)C(N)=C(C#N)C1c1ccccc1F (stereo unspecified)
CCCC(=O)NC(c1ccc(Cl)cc1)c1ccc2cccnc2c1O (stereo unspecified)
Cc1cccc(NC(=S)N/N=C/c2cccc(O)c2)c1C
Cc1cnc(NC(=O)c2ccc3c(c2)OCCO3)s1
Cc1cc(Br)cc(/C=N/NC(=O)c2ccc3c(c2)OCO3)c1O
O=C(Cc1ccc(Br)cc1)NCc1ccccc1
Cc1nc(N)[nH]c(=O)c1CCCNS(=O)(=O)c1ccc([N+](=O)[O-])cc1
CC(C)CN(CCCNC(=O)CN1C(=O)CSc2ccc(S(=O)(=O)N3CCOCC3)cc21)CC(C)C
CCN(CC)C(=O)c1oc2ccc(S(=O)(=O)N3CC(C)CC(C)C3)cc2c1C (stereo unspecified)
O=C(N=Nc1c(O)[nH]c2ccc(Br)cc12)c1ccccc1-n1cccc1
Cn1cccc1/C=C1\SC(=Nc2cccc(O)c2)NC1=O
Cc1ccc(C2NC(=O)c3ccccc3N2)c(C)c1 (stereo unspecified)
Cn1cc(C(=O)N/N=C/c2ccc3c(c2)OCO3)c2ccccc21
COc1cc(OC)c2c(-c3cccc(-c4cccc(N)c4)c3)cc(=O)oc2c1
CC(C)Nc1ccc(Nc2ccnc3cc4ccccc4cc23)cc1
CN1c2ccc(-c3ccc(F)cc3)cc2[C@H]2[C@H](CCN2S(=O)(=O)c2cccc(F)c2)[C@@H]1CO
Cc1cccc(S(=O)(=O)N2C[C@H]3[C@@H](c4ccccc42)[C@H](CO)N3CC2CCCC2)c1
Cc1ccccc1S(=O)(=O)N1C[C@@H]2N[C@H](C1)C2c1ccc(-c2cccc(C#N)c2)cc1 (stereo partly specified)
CCCNC(=O)N1CC2(CN(S(=O)(=O)c3cccc(OC)c3)C2)c2c(n(C)c3cc(OC)ccc23)[C@H]1CO
COc1ccc(-c2ccc3c(c2)[C@H]2[C@H](CCN2S(=O)(=O)c2ccc(OC)cc2)[C@H](CO)N3C)cc1
COc1cccc(-c2ccc([C@H]3[C@@H](CO)N(C(=O)c4ccccn4)[C@H]3C#N)cc2)c1
Cc1ccc(C)c(C2NC(=O)c3ccccc3N2)c1 (stereo unspecified)
COC(=O)CSC1=C(C#N)C(c2ccc(C)o2)CC(=O)N1 (stereo unspecified)
COc1ccccc1CNC(=O)Nc1nc(C(N)Cc2ccc(Cl)cc2)cs1 (stereo unspecified)
CN(C)CCCN(C(=O)c1ccco1)c1nc(-c2ccc(Cl)cc2)cs1
O=C(CCc1ccccc1)NCC(c1ccco1)N1CCc2ccccc21 (stereo unspecified)
CCOC(=O)c1oc2ccc(S(=O)(=O)n3nc(-c4ccccc4)cc3N)cc2c1C
Cc1ccc(C(=O)N/N=C/c2cc(Br)ccc2O)cn1
Cc1ccc(-c2ccc3c(c2)O[C@H](CN(C)Cc2ccccn2)[C@@H](C)CN([C@@H](C)CO)S3(=O)=O)cc1
O=[N+]([O-])c1ccc(N=Nc2c(Cl)cc(O)cc2Cl)cc1
COc1ccc(OC)c2[nH]c(C(=O)N/N=C/c3ccccc3O)cc12
Cc1ccc(-c2ccc3c(c2)O[C@@H](CN(C)Cc2ccccn2)[C@H](C)CN([C@H](C)CO)S3(=O)=O)cc1
Cn1c(C(=O)c2ccccc2[N+](=O)[O-])nc2ccccc21
Cc1cccc(N2CCN(S(=O)(=O)c3cc(-c4cc(C)no4)ccc3C)CC2C)c1 (stereo unspecified)
C[C@@H]1CN([C@H](C)CO)S(=O)(=O)c2ccc(-c3ccccc3)cc2O[C@H]1CN(C)Cc1ccccn1
COc1ccc(-c2ccc3c(c2)[C@H]2[C@H](CCN2S(=O)(=O)c2ccc(OC)cc2)[C@@H](CO)N3)cc1
O=C(C[C@@H]1CC[C@H]2[C@@H](COC[C@H](O)CN2Cc2ccc3c(c2)OCO3)O1)Nc1ccc(-c2ccccc2)cc1 21.4% [at 2.85 µM]
COc1cc2c(-c3ccccc3)c(C)oc2cc1/C=N/NC(N)=S
Cc1ccc(/C=N/NC(=O)c2c(-c3ccccc3)noc2C)c(O)c1
CO/N=C\CC(=O)Nc1ccc(Cl)cc1Cl
CCOc1cc(/C=N/NC(=O)N/N=C/c2ccc(O)c(OCC)c2)ccc1O
COc1ccc(C2c3ccc4ccccc4c3Oc3ncn(CCCO)c(=N)c32)cc1OC (stereo unspecified)
CCOC(=O)c1c(NC(=O)C(=O)N/N=C/c2ccccc2O)sc2c1CCCCC2
O=c1c2ccccc2oc2cc(-c3ccc4[nH]ccc4c3)ccc12
O=C(NCCOc1ccccc1F)c1cc([N+](=O)[O-])ccc1N1CCOCC1
CCOc1ccc(C(=O)COC(=O)Cc2n[nH]c(=O)c3ccccc23)cc1
O=C1c2cccc3c(O)ccc(c23)C(=O)N1c1ccc(Cl)cc1
CCN1C(=O)c2cccc3c(S(=O)(=O)N(C(C)=O)c4ccc(OC(C)=O)cc4)ccc1c23
C/C(=N\Nc1ncnc2sc(C)c(C)c12)c1ccccn1
Cn1cccc1/C=C1\SC(=Nc2ccccc2)NC1=O
CCc1cc(-c2nnn(CCC3COCCO3)c2CC)ccc1-c1cn(Cc2ccc3ccccc3c2)nn1 (stereo unspecified)
COc1cc(NC(=O)c2csc(N)n2)cc(C(=O)Nc2cccc(C(F)(F)F)c2)c1
O=C(C1CCCCC1)N1CC(=O)N2[C@@H](CO)[C@H](c3ccc(C#Cc4cccc(F)c4)cc3)[C@@H]2C1
CC1=Nc2cc(C(=O)NCC3CCCO3)ccc2Sc2ccc(C)cc21 (stereo unspecified)
COc1ccccc1NC(=S)N(Cc1ccco1)Cc1cc2cc(C)cc(C)c2[nH]c1=O
CC(=O)O[C@H]1C(=O)[C@]2(C)[C@H]([C@H](OC(=O)c3ccccc3)[C@]3(O)C[C@H](OC(=O)[C@H](O)[C@@H](NC(=O)c4ccccc4)c4ccccc4)C(C)=C1C3(C)C)[C@]1(OC(C)=O)CO[C@@H]1C[C@@H]2O
COc1cc2c(cc1OC)C(C)N(C(=O)Nc1cc(C)cc(C)c1)CC2 (stereo unspecified)
C=CCN1c2ccccc2[C@]23C[C@@H](C(=O)OC)N(C(=O)c4cccs4)C2=NC(C(=O)OC)=C(C(=O)OC)[C@H]13
C[C@H]1CN([C@@H](C)CO)C(=O)Cc2cc(NC(=O)Nc3ccc(C(F)(F)F)cc3)ccc2O[C@H]1CN(C)S(=O)(=O)c1ccccc1
O=C(N/N=C\c1c(O)ccc2ccccc12)c1cncc(Br)c1
C[C@H]1CN([C@@H](C)CO)S(=O)(=O)c2ccc(C#Cc3ccc(F)cc3)cc2O[C@H]1CN(C)C(=O)NC1CCCC1
COc1ccc(OC)c(Nc2cc(C)nc3ccc(C)cc23)c1
C[C@H]1CN([C@@H](C)CO)S(=O)(=O)c2ccc(-c3ccc(C#N)cc3)cc2O[C@@H]1CN(C)Cc1ccccn1
Oc1ccc2ccccc2c1C=NNc1ccccn1
Cc1cccc(Nc2nc(N)nc(-c3oc4ccccc4c3C)n2)c1
CCOC(=O)c1ccc(Nc2sc(C(=O)c3cccc([N+](=O)[O-])c3)c(N)c2C#N)cc1
CCc1ccc(-c2nc(C(N)=O)c3[nH]c(=O)n(-c4ccccc4OC)c3n2)cc1
Nc1sc(-c2ccccc2)cc1-c1n[nH]c(=S)n1C1CCCCC1
Cc1ccc(C)c(CSc2nc3[nH]ncc3c(=O)[nH]2)c1
